39 compounds from PubChem BioAssay (NCI) can be followed below.

Structures are written as SMILES. “And” between values parts separate entries of the source, which are not always exact repeats. Equal entries are not always repeated. The panel holds about 83,000 compounds, 20% with a hit somewhere; the sample as a whole holds those more often.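 Treatment: one concentration, 48 hours, 96-well format. Scoring: percent growth, with anything below 10 considered active.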 The source made the active and inactive calls.

The test deals with HL-60(TB) leukemia. Briefly: NCI-60 one-dose screen, 48 h (100 = growth as untreated, 0 = no growth, -100 = all killed). The following applies: 10 µM unless noted.
For `CN(C)CCN1CCN(c2ncccc2C2Nc3ccccc3-n3cccc32)CC1` (centres undefined), the growth was 98.7% (inactive). The value for `ClCc1ccc(-c2ccc(Cn3cnc4nc(Cl)nc(Cl)c43)cc2)cc1` was -78.9% (active); that for `CCOC(=O)c1ccc2[nH]c(O)c(C(=Nc3ccc(N(C)C(=O)CN4CCN(C)CC4)cc3)c3ccccc3)c2c1` was -52.6% (active); that for `CCNc1nc(-c2ccc(Cl)c(OC)c2)c(-c2ccnc(NCCCNS(=O)(=O)c3ccc(Cl)cc3)n2)s1` was 34.9% (inactive). The value for `Cc1cc(N2CCCCC2)nc(N(CCCNc2ccnc3cc(Cl)ccc23)Cc2ccco2)n1` was -43.6% (active); that for `Cc1ccc(-c2nc3nc(-c4ccccc4)nc(N4CCNCC4)c3o2)cc1` was -68.4% (active). `COC(=O)C(=C\c1ccc2c(c1)OCO2)/C(=C/c1ccc2c(c1)OCO2)C(=O)OC`: the growth was 112% (inactive). The result for `COc1cccc2cc(-c3cc4ccccc4[nH]3)c(=NC(=O)c3ccc(Cl)cc3)oc12` reads 72.1% (inactive). The result for `CCN(CC)CCCC(C)N(Cc1ccccc1)CC(O)c1ccc(Cl)cc1` (centres undefined) reads 101% (inactive) and 106% (inactive).

Regarding `COc1cccc(NC(=O)Cn2cc(CN3CCN(c4ccnc5cc(Cl)ccc45)CC3)nn2)c1`, the growth is 124% (inactive). Regarding `Cc1c2c(nn1C(=O)c1nn(-c3ccc(Cl)cc3)cc1O)-c1ccccc1CC2`, the growth was -43.4% (active). With `C=CC(=O)Nc1cccc(-c2nc(SC)nc(Nc3ccccc3OC)c2C#N)c1`, the growth was 14.1% (inactive). The value for `COc1cc(C2CC(c3cccc(Br)c3)=NN2C(C)=O)cc(OC)c1OC` (centres undefined) was 78.2% (inactive); that for `NCCOc1ncccc1/C=C1\c2ccccc2-c2ccc([N+](=O)[O-])cc21` was -41.7% (active).

`O=C(Nc1cccc(-n2cc(-c3ccncc3)c(-c3ccc(O)c(Cl)c3)n2)c1)Nc1ccc(Cl)c(Cl)c1`: the growth was -13.2% (active). On to `CCc1ccc(-c2ccc(NC3CCCCCC3)nn2)cc1S(N)(=O)=O`, for which the growth is 121% (inactive). The result for `COc1ccc(-c2ccc(-c3ccc(C(=N)N)c(F)c3)s2)cc1` reads -79.4% (active); that for `Nc1nc(N)c2[nH]cnc2n1`, 87.5% (inactive); that for `N=C(N)c1ccc(-c2ccc(-c3cc(F)cc(F)c3)o2)nc1`, 97.7% (inactive).

Consider `Cc1[nH]c2ccccc2c(=O)c1CC=C(Cl)Cl`, for which the growth was 57.5% (inactive). The result for `Cc1cc(C)c(N)c(Br)c1` reads 97.9% (inactive) and 69% (inactive); that for `COc1ccc(Nc2nc(N/N=C/c3ccc(O)cc3)nc(Nc3ccc([N+](=O)[O-])cc3)n2)cc1`, 116% (inactive). Consider `O=C1CC(N2C(=O)/C(=C/C(Cl)=C\c3ccc([N+](=O)[O-])cc3)SC2=S)C(=O)N1c1ccc(Cl)cc1` (centres undefined), for which the growth was 21.3% (inactive). Consider `CN(C)CCCn1c2c(c3cc(-c4cccc(S(N)(=O)=O)c4)ccc3c1=O)C(=O)c1ccccc1-2`, for which the growth is 93.2% (inactive).

Turning to `COc1ccc(-c2nc3sccn3c2/C=C/C(=O)c2ccc3c(c2)OCO3)cc1`, the growth is 79.6% (inactive). The result for `O=C1C(Cl)=C(Nc2ccc(O)cc2)C(=O)N1Cc1ccc(Cl)cc1` reads 32.8% (inactive). The value for `CCN(CCO)CCC(=O)c1ccc([N+](=O)[O-])cc1` was 109% (inactive); that for `C=C1C(=O)O[C@H]2[C@H]1CC/C(COC(=O)OC/C1=C/CC[C@@]3(C)O[C@H]3[C@H]3OC(=O)[C@@H](CN(C)C)[C@@H]3CC1)=C\CC[C@@]1(C)O[C@@H]21` was -43% (active); that for `CCOC(=O)C1=NN(c2ccccc2)C(=O)/C1=C\N1C(=O)CC(=O)NC1=S` was 101% (inactive). As to `COc1ccc2[nH]cc(C(c3cc(F)cc(F)c3)c3c[nH]c4ccc(OC)cc34)c2c1`, the growth was 131% (inactive). Take `C/C(=N\NC(N)=S)c1nc2ccc(Cl)cc2[nH]1`: the growth is 29.5% (inactive).

Take `CN1CCN(Cc2ccc(NC(=O)c3cncc(C#Cc4cnc(N)c5ccccc45)c3)cc2C(F)(F)F)CC1`: the growth was -46.3% (active). The value for `COc1cc(C2CC(=O)c3c(C)nn(-c4nc5ccccc5[nH]4)c3C2)cc(OC)c1OC` (centres undefined) was 132% (inactive); that for `Cc1cc2nc3c4cc(O)ccc4n(CCN(C)C)c3nc2cc1C` was 7.36% (active); that for `CC(=O)Nc1ccc(OC(C)=O)cc1` was -9.02% (active) and 104% (inactive). The result for `O=C1/C(=C/c2ccc(Cl)c(Cl)c2)CN(C(=O)C(Cl)Cl)C/C1=C\c1ccc(Cl)c(Cl)c1` reads -15.2% (active).

Turning to `CC(C)=CCc1cc2c(cc1O)C1=C(C(=O)C3=C(NCCS3(=O)=O)C1=O)C(C=C(C)C)O2` (centres undefined), the growth is -35.2% (active). The value for `O=C(N/N=C/c1ccc(Cl)cc1Cl)c1ccccc1Nc1cccc(C(F)(F)F)c1` was 85.7% (inactive); that for `CC1(C(=O)O)NC(C(=O)O)Cc2c1[nH]c1ccccc21` (centres undefined) was 99.8% (inactive).
